# Data published in the supplement of paper PMC6555819.
# Test system: VDR:RXRa (NR concentration 270 nM, RXRa partner concentration 90 nM)
# Experiment: PBM binding z-score (relative to random genomic background probes); higher = stronger binding; sequences stand for … in GC…GCGATTGACAGCGTAGAATGAAGG
# Description: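 Protein-binding microarray (Agilent 4x180K custom design, double-stranded 60-nt probes: 5' GC cap, 34-nt variable region, 24-nt constant primer region; full probe sequence given). Purified or IVT nuclear receptor:RXRα heterodimers (3:1 NR:RXRα, mostly 270:90 nM) or homodimers were incubated for 1 h in PBS with 2% milk and no ligand, then detected with Alexa488 antibodies. Fluorescence from o1-orientation probes (~5 replicates averaged) was converted to z-scores against 500 random hg19 background probes. Variable regions are seed direct-repeat (DR0–DR5) sites, all their single-nucleotide variants and half-site ablations.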
row,Sequence,PBM binding z-score
1,TCAGACAGGTGGAGGTAACTCAGGTACGCAGTCG,0.574
2,CTCGAAAGGTCGGTTGATGTGAGTATACGGATAA,1.17
3,TCTCGGAGTACACGAAGGTCAGAGCTTTCCAGAG,2.27
4,AGTCAAAGTTCATCTAGGTAACGTAGGATATGCT,5.09
5,CGTCCACGGTCATAGGAGGTCAGTGAAGACAGAT,3.27
6,GTGACTGGGGCAAAGCAGGTTACCATAAGGTTGG,0.488
7,CTCGAAAGGTCGTGCTCAGGTGAGTAGACCAAAC,3.08
8,AGAACGAGGGCAACGAGTTGATAGCACGGGTGGC,5.16
9,CCTACTGGGCCATCAGGTCATTGCTATCAACGTT,1.71
10,CCAGCCAGGTGAAAGGTAACTCAGTCTGGTACGC,0.288
11,TTATCAAGGTGAGCTGAGGTCGTTGATCCAACTC,3.93
12,TCTAGTTGATCACGGAGGTCACACACGACGGGTA,3.99
13,AGAACGACGGCACGCTGAGTTGATAGCAGAGTAG,-0.301
14,AGAACGAGCGCACGCTGAGTTGATAGCAGAGTAG,-0.801
15,TCATATAGGTAGACAGGTGAAAGTCCGTAAGTTA,0.905
16,CCGACTGGGGCAATGGTTACCATACTCAGTACGA,-0.604
17,TCTTGAAGATCAATAGAGGTTAAGAAAGTGCGCT,1.92
18,TCCGACAGGTGAAGGTAACTCAGGTACGCAGTCG,0.225
19,CCCTACGGGTCACTGACAGGTTATAGCATTTGGA,3.56
20,CTCGCAAGGTCGTGCTCAGGTGAGTATACCAAAC,2.24

row,Sequence,PBM binding z-score
1,TAGCCTAGATCATTCAGGGGCCAGTATAGAAAGC,-0.321
2,CTCGAAAGGTCGGTTGCGGTGAGTATACGGATAA,1.11
3,ACAGACAGGTGATGAAGGGAACTCAGGCTATCAT,-0.182
4,CCGACTGCGGCATAAGGTTACCATAAGCCAGCCC,0.0281
5,AAAATGAGGTTATTAAGATCAGGGAATTGCGGTC,2.47
6,TCTAGCAGGCCCGAGGGTCACTCAAGAGGTACGG,1.14
7,CTCGTAAGGTCGTGCTCAGGTGAGTATACCAAAC,2.61
8,GGAACGAGAGCATTCGAGTTGATAGCATGGCGAT,-0.115
9,AGTCAAAGTTCATCTAGCTAACGTAAGATATGCT,4.35
10,AGAACGAGGGCAATGAGTTGATAACACGGGTGGC,5.15
11,TGAATGAGGTTATAAGATAAGGGAACGTTGCAAA,0.811
12,GCGACTGGGGCATCAGCAGTTTACCATAACTTAA,-0.0228
13,CGAACTATGTCAGAACAGGACAGTGAAGGATGAT,-0.317
14,ACAGACAGGTGATGAAGGTAACTCATGCTATCAT,0.111
15,CTCGCAAGGTCGGTTGAGGTGAGTATACGGATAA,1.21
16,ATCGAAAGGTCGAAGGTTAGTATACCCACCCGAA,3.14
17,GCTAGTTGGTCAGTAAAAAGTCACACACCGGTCG,0.0507
18,CCTCGGAGGACGACAGGAGGTCAGAGCTGCCAGA,1.44
19,CAAATTAGGTCAAGGTCAAAGTCGGTTTGTGCCA,5.33
20,ACTAGCAGGTCAAGTTTGGGTCACTCAAACAAAG,4.68
